The target in assay [1] is T1, Aspartate--tRNA(Asp/Asn) ligase (Mycobacterium tuberculosis (strain ATCC 25618 / H37Rv)) (UniProt P9WFW3). Further: in the data most compounds retested in dose-response had high values.
T1 sequence (whole entry): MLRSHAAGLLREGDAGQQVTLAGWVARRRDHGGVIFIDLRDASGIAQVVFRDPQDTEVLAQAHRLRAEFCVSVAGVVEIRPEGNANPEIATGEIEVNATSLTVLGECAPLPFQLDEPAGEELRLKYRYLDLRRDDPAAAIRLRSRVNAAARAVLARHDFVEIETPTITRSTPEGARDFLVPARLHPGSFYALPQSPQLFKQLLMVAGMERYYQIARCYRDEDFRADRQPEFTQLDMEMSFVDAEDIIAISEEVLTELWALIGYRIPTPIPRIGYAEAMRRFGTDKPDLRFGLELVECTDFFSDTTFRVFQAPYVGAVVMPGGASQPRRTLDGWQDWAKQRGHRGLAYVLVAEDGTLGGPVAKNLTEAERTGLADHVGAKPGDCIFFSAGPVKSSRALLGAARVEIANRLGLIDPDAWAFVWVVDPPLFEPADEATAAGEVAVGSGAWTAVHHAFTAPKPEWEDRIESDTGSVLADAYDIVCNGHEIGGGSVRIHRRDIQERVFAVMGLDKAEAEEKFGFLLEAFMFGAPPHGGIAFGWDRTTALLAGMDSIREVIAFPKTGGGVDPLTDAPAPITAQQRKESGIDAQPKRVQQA
The assay can be described thus: Assay for Asp RNA synthetase-1 from Mycobacterium tuberculosis. Particulars: 30 µM. Type of assay: functional. Further details: scale not given: direction of the effect not stated beside the values.

Assay [2] addresses Shiga toxin 2 (Escherichia coli O157:H7) (UniProt P09385+P09386). The assay can be described thus: E. coli 0.157:H7 Shiga Toxin SOP - stx2 screening assay. The class given is functional. Further details: scale not given: direction of the effect not stated beside the values. Particulars: 30 µM.

`CCCn1ncc(CN2C[C@@H]3CCCN3C[C@@H]2CCSC)c1C`: the results for the Percent Effect in assay [1] and in assay [2] were -1.92% and -13.3%, respectively.
As for `CCc1nc(C2CCCN(C(=O)CN(C)S(C)(=O)=O)C2)no1` (centres undefined), the Percent Effect in assay [1] is -3.98%; in assay [2], -6.61%.
The like results for `Cc1ncnc2c1CCN(Cc1cccs1)CC2` were, in that order, 9.2% and -21.2%.
For `Cc1ccc(NCc2cncc3c2CCN(C(=O)C2CC=CC2)C3)nn1`, in that order: 6.32% and -38%.
Consider `COc1ccc(F)cc1C(=O)N(C)Cc1cc(C)on1`, for which the Percent Effect in assay [1] was -3.3%; in assay [2], -29.3%.
In the case of `Cn1cc(CN2CC[C@H]3O[C@H](C(=O)NCc4ccco4)CC[C@H]32)cn1`, the Percent Effect in assay [1] was 5.47%; in assay [2] it was -27.7%.
Take `CC(CNC(=O)N1CCN(CC(F)F)CC1)Cc1cccs1` (centres undefined): the Percent Effect is -1.76% in assay [1] and 0.53% in assay [2].
For `COC(=O)CS(=O)(=O)CCC(=O)N1CCCC1c1ccsc1` (centres undefined), in that order: -1.34% and -0.403%.
For the compound `CSCc1cccc(C(=O)N2CCN(CC(C)O)CC2)c1` (centres undefined), the Percent Effect in assay [1] was -0.819%; in assay [2], 7.3%.
The like results for `CCC(CC)C(CNC(=O)Nc1cc(C)nn1C)N1CCOCC1` (centres undefined) were, in that order, -8.48% and -29.4%.
Consider `Cc1cc(C)n2cc(CN3CCCC3Cn3nc(C)nc3C)nc2n1` (centres undefined), for which the Percent Effect was -2.84% in assay [1] and 5.36% in assay [2].
The like results for `CCn1ccnc1CNCC1CCCN1c1cc(NC)ncn1` (centres undefined) were, in that order, 1.78% and -12.7%.
For `CSc1ncc(C(=O)N2C[C@H]3CC[C@@H]2CN(Cc2ccccc2)C3)cn1`, the Percent Effect in assay [1] is 1.12%; in assay [2], -17.1%.
For `COc1ncccc1C(=O)N1CCC(c2nnc(C3CC3)o2)CC1`, the Percent Effect was found to be 3.02% in assay [1] and 0.085% in assay [2].
The like results for `COc1cc(CCC(C)O)c(OC)c2c1OCO2` (centres undefined) were, in that order, -0.435% and -10.2%.
The like results for `COc1ccc(OC)c(NC(=O)N2CCCC2c2ccco2)c1` (centres undefined) were, in that order, -4.36% and 0.199%.
As to `CC(NC(=O)NCCNc1ncccn1)c1cccs1` (centres undefined), the Percent Effect in assay [1] was -2.58%; in assay [2], -27.7%.

(Values after ChEMBL document CHEMBL3988442, “University of Dundee, Small-Polar-MMV Screening Library” (2021).)
